# Assay results taken from PubChem BioAssay (NCI).
# About 83,000 compounds went through this panel and 20% of them were active in at least one assay; those are over-represented in the sample as a whole.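 Assay: single dose, 48 h. Readout: percent growth (0 = no net growth; negative = cell death). Active: <10.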 Unmarked numbers belong to inactive results. The source made the active and inactive calls.
# Test system: NCI-H460 lung
# Assay: NCI-60 one-dose screen, 48 h (100 = growth as untreated, 0 = no growth, -100 = all killed)
# Details: 10 µM unless noted
# Procedure: Growth inhibition of the NCI-H460 human Non-Small Cell Lung tumor cell line is measured as a screen for anti-cancer activity. Cells are grown in 96 well plates and exposed to the test compound for 48 hours. Compounds are tested at a single concentration, which is 10^-5 M for most compounds. The reported endpoint is percent growth (GI% or GIPRCNT), where numbers from 0 - 100% represent growth inhibition, and numbers from -100% - 0 represent cell death. For example, a value of 40 represents 60% growth inhibition. A value of 0 means no net growth occurred over the course of the experiment. A value of -40 indicates 40% of cells at the beginning of the experiment died by the end of the experiment. A value of -100 means all cells are dead at the end of the experiment.
# NCI-60 Human Tumor Cell Lines Screen was performed using the standard one-dose NCI protocol, which is described in more detail at https://dtp.cancer.gov/discovery_development/nci-60/default.htm.
# Compounds with GIPRCNT values below 10 were considered active. Activity score was based on GIPRCNT using the following formula: […]
# Score is 0 for GIPRCNT values of 100 or above, 50 for GIPRCNT values of 0, and 100 for GIPRCNT values of -100.
row,SMILES,growth
1,Cc1cccc(Cl)c1NC(=O)c1ccc2nc(NC(=O)NC3CC(C)(C)NC(C)(C)C3)sc2c1,101%
2,O=C(Nc1ccc(OCc2nnc(-c3ccccc3)o2)c(F)c1)Nc1ccc(Cl)c(C(F)(F)F)c1,-0.0623% (active)
3,COc1ccc(-c2cncn2-c2ccc(-c3nc4cc(OC)c(OC)c(OC)c4s3)cc2)cc1N,51.4%
4,CCN(CC)CCOc1ccccc1-n1c(C)ccc1-c1ccccc1,44.2%
5,Cc1cc(C)n(C(=O)c2nn(-c3ccc(Cl)cc3)cc2O)n1,5.55% (active)
6,CCC(CC)NCCCCCNc1cc(OC)cc2cccnc12,105%
7,C=CCOc1ccc2c(c1)CC[C@@H]1[C@@H]2CC[C@@]2(C)[C@H]1CC[C@]2(C)O,46.3%
8,COc1ccc(C(=O)COc2cccc(/C=C3\Oc4ccc5ccccc5c4C3=O)c2)cc1,100%
9,O=C(/C=C/c1cc2ccccc2[nH]c1=O)c1ccc(Cl)cc1,12%
10,O=C(Nc1cccc2ccccc12)c1cc2c(cc1Br)OCO2,92.9%
11,Cc1nn(-c2ccccc2)c2nc(Cl)c(/C=C/C(=O)c3ccccc3)c(-c3ccccc3)c12,106%
12,CCC(=O)Nc1ccccc1C#C/C=C\C#Cc1ccccc1C(F)(F)F,10.2%
13,O=C(CSCC(=O)N/N=C/c1ccccc1O)N/N=C\c1ccccc1O,14.2%
14,O=C(/C=C/c1ccc(O)c(O)c1)N1CCN(c2ccc(Cl)cc2)CC1,46.4%
15,Oc1[nH]c2ccc(Cl)cc2c1/C=c1/ccc2c(c1)N=C(c1ccc(C(F)(F)F)cc1)N=2,39.2%
16,O=C1CC(=O)N(c2ccccc2)O1,111%
17,NC(=O)N/N=C/c1ccc(Br)o1,110%
18,COc1cc2c(cc1OC)C1CCN3C(=O)CCC3N1CC2 (stereo not given),107%
19,CCN(CC)CCNc1ccc(Cl)cc1Cl,107%
20,Cc1cc(N2CCOCC2)nc(N2CCOCC2)n1,99.4%

row,SMILES,growth
1,ClC1=C(Cl)C(Cl)=C(Cl)C1=Cc1ccc(Cl)cc1,-63.4% (active)
2,COc1cc(/C=C/C(=O)Nc2cccnc2Nc2cc(OC)c(OC)c(OC)c2)cc(OC)c1OC,95.4%
3,COc1ccc(COC(C)=O)cc1,111%
4,Clc1nc(Cl)c2ncn(-c3ccccc3)c2n1,89.2%
5,O=C(CSc1nnc(Nc2ccccc2)s1)NCCc1ccc(F)cc1,105%
6,COc1ccc(-c2nnc(COc3ccc(NC(=O)Nc4cc(C(F)(F)F)cc(C(F)(F)F)c4)cc3F)o2)cc1,4.82% (active)
7,CCSc1nnc2n(Cc3ccccc3)c(=O)c3c(C)c(C(N)=O)sc3n12,109%
8,CCN1C2=C(SC(=S)C1=C1SC(C(=O)OC)=C(C(=O)OC)S1)SC(=Nc1ccc(OC)cc1)C2=O,-47.5% (active)
9,COC(=O)C[C@@H]1CC=CC(=O)/C1=C(O)/C=C/c1ccccc1,-42.5% (active)
10,C=C1CC[C@@H]2[C@](C)(COC(C)=O)[C@H](OC(C)=O)CC[C@@]2(C)[C@@H]1CC(Nc1ccc(S(=O)(=O)Nc2cc(C)on2)cc1)C1=CCOC1=O (stereo not given in full),79.5%
11,COc1ccc(-c2oc3cc(O)c(OC)c(O)c3c(=O)c2OC)cc1O,1.5% (active)
12,ClC1=C(Cl)C(=C2C(Cl)=C(Cl)C(Cl)=C2Cl)C(Cl)=C1Cl,103%
13,CCCCC(C#N)C(N)=O (stereo not given),111%
14,O=C(Nc1ccc(Cl)cc1Cl)Nc1ccc(-c2cccnc2)cc1N1CCC(CO)CC1,35.1%
15,Clc1cccc(Cc2cn3cc(-c4ccccc4)nc3s2)c1,16.5%
16,OCc1nnn(-c2ccccc2)c1CO,116%
17,COc1ccc2nccc(/C=C/c3ccnc4ccc(OC)cc34)c2c1,100%
18,Cc1ccc2c(c1)O/C(=C\c1ccc([N+](=O)[O-])o1)C2=O,25.4%
19,c1cnc2ccc3ncccc3c2c1,105%
20,CCS(=O)(=O)OCCCl,107%
